Active and inactive are the calls of the source. Unless noted, how the calls were made is not given here.

The nature of assay [1]: HepG2 liver cancer cell viability effects, profiling panel, resazurin fluorescence, 24 h, PK04 Diversity Set (AID 1172). Further: test concentration not given here. To be noted: higher = more signal. (In general: Alamar Blue is a resazurin reagent that responds to reducing activity.)
The nature of assay [2]: basal S. cerevisiae growth modulation, no modifier, primary screen, OD600, strain BY4716, 24 h, basal condition (AID 1173). To be noted: OD600, 24 h, higher = more signal, called active from +8 up or from −8 down.
Assay [3] can be described thus: MM1S myeloma cell viability, profiling panel, resazurin fluorescence, basal, 24 h, PK04 Diversity Set (AID 1174).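 Further: MM1S multiple myeloma cell line; test concentration not given here.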 To be noted: higher = more signal, called active from +8 up or from −8 down.
The target of assay [4] is Dihydroorotate dehydrogenase (quinone), mitochondrial (Plasmodium falciparum (isolate 3D7)) (UniProt Q08210). As to the kind of experiment: PfDHODH enzyme inhibitors, primary screen, biochemical, C-terminal His tag, absorbance 600 nm (AID 1175).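 Further: recombinant parasite enzyme with a five histidine tag at its C terminus; test concentration not given here.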 The conditions noted are these: DCIP absorbance 600 nm, higher = more signal, called active from +8 up or from −8 down.
Chain of Dihydroorotate dehydrogenase (quinone), mitochondrial (Plasmodium falciparum (isolate 3D7)) (Q08210 whole entry, looked up): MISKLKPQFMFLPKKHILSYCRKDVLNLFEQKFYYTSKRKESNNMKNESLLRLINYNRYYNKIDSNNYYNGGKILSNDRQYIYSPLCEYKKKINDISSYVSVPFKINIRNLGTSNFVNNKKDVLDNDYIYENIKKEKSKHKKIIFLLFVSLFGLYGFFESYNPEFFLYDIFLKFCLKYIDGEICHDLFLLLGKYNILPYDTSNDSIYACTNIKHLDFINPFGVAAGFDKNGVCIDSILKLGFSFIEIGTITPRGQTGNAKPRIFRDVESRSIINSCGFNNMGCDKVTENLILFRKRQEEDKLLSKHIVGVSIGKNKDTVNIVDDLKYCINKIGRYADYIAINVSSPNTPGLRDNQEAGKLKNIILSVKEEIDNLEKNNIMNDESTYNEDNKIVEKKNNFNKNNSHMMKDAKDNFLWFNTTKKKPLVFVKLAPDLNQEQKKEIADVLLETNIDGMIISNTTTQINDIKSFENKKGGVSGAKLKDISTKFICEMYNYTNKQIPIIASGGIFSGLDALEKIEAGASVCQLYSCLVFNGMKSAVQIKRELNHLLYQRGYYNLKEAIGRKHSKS
A short description of assay [5]: P. aeruginosa biofilm formation inhibitors, primary screen, strain PAO1, LB-PBS medium, absorbance 600 nm (AID 1176). Further: test concentration not given here. To be noted: P. aeruginosa PAO1 growth/biofilm, A600, 12 h; higher = more signal.
Assay [6] can be described thus: S. cerevisiae RM11-1a growth modifiers, primary screen, strain RM11-1a, OD600, basal, 24 h (AID 1177).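 Further: cultures grown under basal conditions with no added stressor; test concentration not given here.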 To be noted: OD600, 24 h, higher = more signal, called active from +8 up or from −8 down.
A short description of assay [7]: E. coli acrAB mutant growth effects, primary screen, E. coli filamentation inducers, strain DRC39, OD650, 24 h (AID 1178).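 Further: growth measured as culture turbidity by optical density at 650 nm; test concentration not given here.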 To be noted: higher = more signal, called active from +8 up or from −8 down.
Assay [8] can be described thus: E. coli acrAB mutant growth effects, primary screen, E. coli filamentation inducers, strain DRC39, OD650, 48 h (AID 1179).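 Further: screen aims at cell division blockers that make cells filament.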 To be noted: E. coli DRC39 delta-acrAB growth, higher = more signal, called active from +8 up or from −8 down.
Assay [9] in a line: RPMI8226 myeloma cell viability, profiling panel, resazurin fluorescence, basal, 24 h, PK04 Diversity Set (AID 1180).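 Further: RPMI8826 multiple myeloma cell line at 5000 cells per well; test concentration not given here.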 The conditions noted are these: higher = more signal.
Assay [10] concerns the target E3 ubiquitin-protein ligase XIAP (Homo sapiens) (UniProt P98170). As to the kind of experiment: XIAP binders, primary screen, biophysical, small-molecule microarray, fluorescence 635 nm (AID 1181).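 Further: score merges 667 nm emission and signal to noise over triplicate slides.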 The conditions noted are these: small-molecule microarray binding, higher = more signal.

Chain of E3 ubiquitin-protein ligase XIAP (Homo sapiens) (P98170 whole entry, looked up): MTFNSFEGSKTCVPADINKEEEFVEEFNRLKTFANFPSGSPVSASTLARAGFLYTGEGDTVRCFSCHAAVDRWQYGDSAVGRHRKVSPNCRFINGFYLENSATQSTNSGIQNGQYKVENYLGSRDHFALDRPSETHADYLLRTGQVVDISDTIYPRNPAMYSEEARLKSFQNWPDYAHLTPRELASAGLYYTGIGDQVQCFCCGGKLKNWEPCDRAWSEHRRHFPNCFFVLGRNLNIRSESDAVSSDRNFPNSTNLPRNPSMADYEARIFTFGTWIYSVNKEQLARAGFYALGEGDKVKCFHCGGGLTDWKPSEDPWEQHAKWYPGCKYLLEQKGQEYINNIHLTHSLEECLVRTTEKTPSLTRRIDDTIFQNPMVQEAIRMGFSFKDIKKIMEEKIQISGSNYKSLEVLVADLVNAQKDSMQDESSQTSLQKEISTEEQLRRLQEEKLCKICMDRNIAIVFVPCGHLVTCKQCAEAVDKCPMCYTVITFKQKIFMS

On to `COCCOC(=O)N1C(=O)[C@@]2(c3ccccc31)[C@H](c1ccccc1OCCO)N1[C@H](c3ccccc3)[C@H](c3ccccc3)OC(=O)[C@H]1[C@@H]2C(=O)N1CCCCCCC1`, for which the z-score in assay [1] is 0.293; in assay [2], 1.7 (inactive); in assay [3] it was -0.097 (inactive); in [5] it was 2.48 (inactive); in assay [6] it was 1.39 (inactive); in [7], 0.542 (inactive). Further, the z-score in [8] was -1.15 (inactive); in assay [9], -0.353. The composite z-score in [4] is 0.054 (inactive); in assay [10], 1.57.

As for `CC(C)CNC(=O)[C@@H]1c2ccccc2C(=O)N(C2CCCCC2)[C@H]1c1ccc(CO)cc1`, the z-score is 1.12 in [1]; -0.664 (inactive) in [2]; 1.5 (inactive) in assay [3]; 0.292 (inactive) in assay [5]; -1.22 (inactive) in assay [6]; 1.49 (inactive) in assay [7]. Moreover, the z-score in assay [8] was 1.59 (inactive); in assay [9], 1.34. Further, the composite z-score is 0.246 (inactive) in assay [4] and -0.234 in assay [10].

With `CN(C)C(=O)[C@@]1(Cc2ccccc2)COC(c2ccc(OCCCO)cc2)=N1`, the z-score is -0.272 in assay [1]; -3.27 (inactive) in assay [2]; -0.403 (inactive) in assay [3]; -0.841 (inactive) in assay [5]; 0.536 (inactive) in assay [6]; 0.704 (inactive) in [7]. The z-score was 1.19 (inactive) in assay [8] and 0.449 in assay [9]. Further, the composite z-score in [4] is 0.263 (inactive); in [10], 0.521.

Turning to `COCCOC(=O)N1C(=O)[C@@]2(c3cc(C#CC4=CCCCC4)ccc31)[C@H](C(=O)N1CCCCCCC1)[C@H]1C(=O)O[C@H](c3ccccc3)[C@H](c3ccccc3)N1[C@@H]2c1ccc(OCCO)cc1`, the z-score was 0.111 in [1]; -0.145 (inactive) in [2]; -0.341 (inactive) in assay [3]; 2.26 (inactive) in assay [5]; 1.16 (inactive) in assay [6]; -0.427 (inactive) in [7]. In addition, the z-score is -0.311 (inactive) in assay [8] and 0.169 in assay [9]. The composite z-score in assay [4] was -1.9 (inactive); in assay [10] it was 0.144.

`[N-]=[N+]=NCc1ccccc1[C@@H]1OC(c2ccc(OCCCO)cc2)=N[C@]1(Cc1ccccc1N=[N+]=[N-])C(=O)N1CCCCC1`: the z-score is 0.56 in assay [1]; -0.139 (inactive) in assay [2]; -1.98 (inactive) in assay [3]; 0.327 (inactive) in assay [5]; 1.09 (inactive) in assay [6]; -0.0949 (inactive) in [7]. The z-score in assay [8] is 0.599 (inactive); in assay [9], -2.88. Further, the composite z-score was 0.303 (inactive) in [4] and 0.172 in assay [10].

For `[N-]=[N+]=Nc1ccccc1C[C@]1(C(=O)O)N=C(c2ccc(OCCCO)cc2)O[C@H]1c1ccccc1N=[N+]=[N-]`, the z-score in assay [1] was 0.675; in [2], -2.36 (inactive); in assay [3], -0.0953 (inactive); in [5], 1.13 (inactive); in assay [6], -0.296 (inactive); in assay [7], 2.43 (inactive). Further, the values for the z-score in assay [8] and in [9] were 0.76 (inactive) and -0.215, respectively. Besides, the composite z-score in [4] is 0.463 (inactive); in [10], -0.145.

As for `CC(C)CNC(=O)[C@@]1(C)c2ccccc2C(=O)N(Cc2cc(C(F)(F)F)cc(C(F)(F)F)c2)[C@H]1c1ccc(CO)cc1`, the z-score in [1] is -0.402; in assay [2] it was 0.145 (inactive); in [3], -0.47 (inactive); in assay [5] it was -0.0933 (inactive); in assay [6] it was -0.46 (inactive); in [7] it was 0.162 (inactive). Also, the z-score was 0.644 (inactive) in [8] and 0.364 in assay [9]. Also, the composite z-score in assay [4] is 0.24 (inactive); in assay [10] it was -0.206.

Consider `COCC(=C=CC[C@@H](O)c1cccc(OCCO)c1)CCO`, for which the z-score in [1] is -0.161; in [2], -0.773 (inactive); in assay [3] it was -0.0845 (inactive); in [5] it was -0.59 (inactive); in assay [6] it was -0.357 (inactive); in assay [7], 0.583 (inactive). Moreover, the z-score in assay [8] is 0.464 (inactive); in [9], -0.0794. Besides, the composite z-score is -2.07 (inactive) in assay [4] and -0.241 in [10].

As to `COCCOC(=O)N1C(=O)[C@@]2(c3ccccc31)[C@H](c1ccccc1OCCO)N1[C@H](c3ccccc3)[C@H](c3ccccc3)OC(=O)[C@H]1[C@@H]2C(N)=O`, the z-score is -0.704 in assay [1]; 1.82 (inactive) in [2]; -2.78 (inactive) in assay [3]; 2.07 (inactive) in assay [5]; 1.98 (inactive) in assay [6]; 0.322 (inactive) in assay [7]. The z-score in assay [8] was -0.528 (inactive); in [9], -4.57. The composite z-score in [4] is 0.565 (inactive); in assay [10] it was -0.288.

Turning to `COc1ccc([Si](C)(C)[C@@H]2[C@@H](CC(=O)N3Cc4ccccc4C[C@H]3CO)O[C@]3(C(=O)N(c4ccccc4)c4ccccc43)[C@H]2C)cc1`, the z-score was -1.05 in assay [1]; 0.318 (inactive) in assay [2]; -2.64 (inactive) in assay [3]; 0.626 (inactive) in assay [5]; 2.42 (inactive) in assay [6]; 0.33 (inactive) in assay [7]. Besides, the z-score in assay [8] was -0.165 (inactive); in assay [9], -4.45. For the same compound, the results for the composite z-score in [4] and in assay [10] were 1.13 (inactive) and 2.42, respectively.

Take `CCOC(=O)C=Cc1ccccc1O`: the z-score is -0.193 in assay [1]; -9.29 (active) in assay [2]; -0.056 (inactive) in assay [3]; 0.0236 (inactive) in assay [5]; -8.46 (active) in assay [6]; -0.0367 (inactive) in [7]. Moreover, the z-score in assay [8] is -0.276 (inactive); in assay [9], -0.234. The values for the composite z-score in assay [4] and in [10] were -0.576 (inactive) and 0.125, respectively.

Regarding `NC(=O)NCC#Cc1ccc2c(c1)[C@]1(C(=O)N2)[C@H](C(=O)N2CCN(c3ncccn3)CC2)[C@H]2C(=O)O[C@H](c3ccccc3)[C@H](c3ccccc3)N2[C@@H]1c1ccc(OCCO)cc1`, the z-score is 0.906 in assay [1]; 2.6 (inactive) in [2]; 0.0294 (inactive) in [3]; 1.91 (inactive) in [5]; 3.91 (inactive) in assay [6]; 0.436 (inactive) in [7]. Further, the z-score is -0.114 (inactive) in assay [8] and 0.0901 in assay [9]. Besides, the results for the composite z-score in assay [4] and in assay [10] were -0.238 (inactive) and -0.202, respectively.

As for `C=C(CCCC)C(=O)CC[C@@H](OC(=O)c1cccnc1)c1ccc(OCCO)cc1`, the z-score in [1] is -0.211; in assay [2], -2.75 (inactive); in assay [3], -1.43 (inactive); in [5], 0.543 (inactive); in [6], -0.208 (inactive); in assay [7], -0.566 (inactive). For the same compound, the z-score in [8] is -0.547 (inactive); in assay [9], -2.52. The composite z-score was -2.9 (inactive) in assay [4] and 0.0542 in assay [10].

Take `COc1ccc([Si](C)(C)[C@H]2[C@H](CC(=O)N3Cc4ccccc4C[C@H]3CO)O[C@@]3(C(=O)N(Cc4ccc(N5C(=O)c6cccc7cccc5c67)cc4)c4ccccc43)[C@@H]2C)cc1`: the z-score is 0.716 in [1]; 0.21 (inactive) in assay [2]; -2 (inactive) in [3]; 1.13 (inactive) in assay [5]; 1.77 (inactive) in assay [6]; 0.929 (inactive) in [7]. Besides, the z-score in [8] is 0.472 (inactive); in assay [9], -0.737. The composite z-score was -0.934 (inactive) in assay [4] and -0.063 in assay [10].

As for `COCCOC(=O)N1C(=O)[C@@]2(c3cc(C#CCNC(N)=O)ccc31)[C@H](c1ccc(OCCO)cc1)N1[C@H](c3ccccc3)[C@H](c3ccccc3)OC(=O)[C@H]1[C@@H]2C(=O)NC[C@H](O)c1ccccc1`, the z-score in assay [1] is 0.637; in assay [2], 1.82 (inactive); in assay [3] it was 0.0592 (inactive); in assay [5], 2.18 (inactive); in [6], 1.54 (inactive); in [7], 0.48 (inactive). Further, the z-score in assay [8] was -0.532 (inactive); in assay [9], -0.45. Also, the composite z-score in [4] is -1.88 (inactive); in [10], -0.153.

In the case of `COc1ccc(C(O)C2C=CC3C(=O)N(c4ccccc4)C(=O)C3N2Nc2ccccc2F)cc1` (stereo not given), the z-score was -0.229 in [1]; -0.359 (inactive) in [2]; -0.0646 (inactive) in assay [3]; 0.987 (inactive) in assay [5]; -0.687 (inactive) in assay [6]; -0.548 (inactive) in assay [7]. Also, the z-score was -0.869 (inactive) in [8] and 0.435 in assay [9]. Besides, the composite z-score is -0.0377 (inactive) in [4] and 0.483 in assay [10].

(Values after PubChem BioAssay.)
